MITF primary – human MITF inhibition, primary screen; O75030; AlphaScreen MITF homodimerization, bead proximity signal; inhibition, % at 2.6 µM; 0.91% of 650,000 active; AID 1259374; in the data active = inhibition above about 50%;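 note: 0% = vehicle wells with protein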
Target sequence (O75030 whole entry, looked up): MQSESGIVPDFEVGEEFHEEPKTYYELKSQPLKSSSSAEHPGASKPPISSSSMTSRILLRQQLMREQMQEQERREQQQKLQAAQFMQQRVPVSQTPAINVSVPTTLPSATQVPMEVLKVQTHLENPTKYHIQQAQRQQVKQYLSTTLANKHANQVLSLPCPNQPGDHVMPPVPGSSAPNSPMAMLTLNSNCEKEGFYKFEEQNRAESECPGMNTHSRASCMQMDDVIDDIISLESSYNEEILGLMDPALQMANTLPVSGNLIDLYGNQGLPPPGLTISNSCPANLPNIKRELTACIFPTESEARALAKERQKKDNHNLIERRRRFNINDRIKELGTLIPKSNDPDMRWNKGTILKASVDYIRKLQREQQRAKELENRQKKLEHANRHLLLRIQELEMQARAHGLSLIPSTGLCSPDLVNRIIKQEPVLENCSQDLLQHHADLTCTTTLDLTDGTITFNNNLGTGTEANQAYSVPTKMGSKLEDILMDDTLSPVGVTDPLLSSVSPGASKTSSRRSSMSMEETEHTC
GPR151 activ – activates the human receptor GPR151; Q8TDV0; activation, % at 11.2 µM; 1% of 650,000 active; PathHunter beta-arrestin GPR151 cells, luminescence; in the data active = activation above about 4.9%;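 note: 0% = median of compound wells and 100% = cells with positive control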
FBW7 act – activators of human E3 ligase FBW7. Q969H0. AlphaScreen FBW7–phospho-cyclin E peptide binding, activator screen. normalized activity (activation), % at 26.1 µM. 0.13% of 650,000 active; in the data active = normalized activity above about 1.9%;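 note: purified mutant Fbw7 with reduced substrate affinity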
TEAD-YAP inh – TEAD-YAP interaction inhibition; HEK-TIYL cells, TEAD-Gal4/YAP UAS-luciferase luminescence; inhibition, % at 9.12 µM; 1.4% of 640,000 active; AID 1259422; in the data active = inhibition above about 32%;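 note: 0% = median of test compound wells and 100% = reference inhibitor wells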
GPR151 conf act – human GPR151 activation, confirmation screen; shares compounds with GPR151 activ; GPR151 PathHunter beta-arrestin cells, luminescence, 90 min; % of EA-reagent control over plate median; activation, % at 11.2 µM; 6,700 tested, under 10 active;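 active = mean percent activation across replicates above the confirmation screen cutoff of 4.91%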
GPR119 ag – counter-screen for GPR151 activators: effect on human GPR119; shares compounds with GPR151 activ; GPR119 PathHunter beta-arrestin cells, luminescence, 90 min; 0 = compound-well median, 100 = enzyme-acceptor control; activation, % at 11.2 µM; 0.3% of 6,700 active; AID 1508611;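 active = mean percent activation in the counterscreen above 29.09%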;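 note: counterscreen on off-target GPR119 to flag nonselective hits from the GPR151 activator screen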
Active calls of the source: *; ! = not active in a repeat. An excerpt weighted towards active compounds, which were near 3.5% of everything screened.

What do the screens show for `Cc1c(N=Cc2ccccc2)cc([N+](=O)[O-])cc1[N+](=O)[O-]`?
MITF primary: -4.2; GPR151 activ: 5.3*; FBW7 act: -0.1; TEAD-YAP inh: 4.6; GPR151 conf act: -0.7; GPR119 ag: -6.5

Results for Cc1nn(-c2ccccc2)c(Cl)c1/C=C1\SC(=S)NC1=O ?
MITF primary: 3.8; GPR151 activ: 5.3*; FBW7 act: -0.1; TEAD-YAP inh: 0.9; GPR151 conf act: 0.6; GPR119 ag: 8.8

What do the screens show for `CC(CC(=O)Nc1nc2ccc([N+](=O)[O-])cc2s1)c1ccccc1` (configuration not stated)?
MITF primary: 18.0; GPR151 activ: 6.5*; FBW7 act: 0.2; TEAD-YAP inh: 15.9; GPR151 conf act: 0.6; GPR119 ag: 9.1

What do the screens show for `CC(=O)Nc1sc2c(c1C(N)=O)CCN(C(C)=O)C2`?
MITF primary: 14.9; GPR151 activ: 0.8; FBW7 act: 0.2; TEAD-YAP inh: 3.5

Results for O=C(NCCN1CCOCC1)c1cnc(NCc2ccc3c(c2)OCO3)s1 ?
MITF primary: 12.1; GPR151 activ: 0.4; FBW7 act: -0.1; TEAD-YAP inh: 2.9

What do the screens show for `Cc1ccc(-c2nc(-c3cccs3)no2)cc1[N+](=O)[O-]`?
MITF primary: 2.5; GPR151 activ: -1.0; FBW7 act: -0.3; TEAD-YAP inh: -20.9

What do the screens show for `CCC(C)OC(=O)C1=C(C)NC2=C(C(=O)CC(c3ccc(OC)cc3)C2)C1c1cc(OC)c(OC)cc1Br` (configuration not stated)?
MITF primary: -1.8; GPR151 activ: 7.5*; FBW7 act: -0.6; TEAD-YAP inh: 10.7; GPR151 conf act: 2.1; GPR119 ag: 6.1

Results for O=C(COc1ccc(F)cc1)Nc1ccc(Cl)cn1 ?
MITF primary: 0.1; GPR151 activ: 18.5*; FBW7 act: -0.2; TEAD-YAP inh: -32.7; GPR151 conf act: -0.5; GPR119 ag: -8.1

Results for CCCCNC(=O)CSc1nnc(-c2ccncc2)n1C ?
MITF primary: 2.9; GPR151 activ: -1.4; FBW7 act: -0.1; TEAD-YAP inh: -10.9

Results for COc1ccccc1OCCCC(=O)Nc1nnc(C2CCCCC2)s1 ?
MITF primary: 6.3; GPR151 activ: 5.2*; FBW7 act: 0.0; TEAD-YAP inh: -0.6; GPR151 conf act: 1.3; GPR119 ag: 4.6

How did CN(CC(=O)NCc1cccnc1)c1nnc(N2CCCC2=O)s1 do in these assays?
MITF primary: 9.8; GPR151 activ: 5.2*; FBW7 act: -0.1; TEAD-YAP inh: 2.6; GPR151 conf act: 0.5; GPR119 ag: 4.0

What do the screens show for `c1ccc(Nc2nc(NCc3cccnc3)c3ncn(C4CCCCC4)c3n2)cc1`?
MITF primary: 20.9; GPR151 activ: -1.0; FBW7 act: 0.1; TEAD-YAP inh: -4.0

Results for COc1ccccc1CNC(=O)CC1C(=O)NCCN1CCC(C)C (configuration not stated) ?
MITF primary: 1.7; GPR151 activ: 5.8*; FBW7 act: 0.0; TEAD-YAP inh: -0.2; GPR151 conf act: 0.2; GPR119 ag: 0.1

How did CCc1ccc(O)c(N=Cc2cccc(OC)c2O)c1 do in these assays?
MITF primary: 9.0; GPR151 activ: 1.3; FBW7 act: 0.3; TEAD-YAP inh: -6.0

How did O=C(O)CCC/C=C\C[C@@H]1[C@@H](/C=C/[C@H](O)CCc2ccccc2)[C@H](O)C[C@@H]1O do in these assays?
MITF primary: -14.7; GPR151 activ: 5.6*; GPR151 conf act: 1.1; GPR119 ag: 5.5

What do the screens show for `CC(=O)Nc1nc(-c2cc(Cl)ccc2Cl)cs1`?
MITF primary: 3.9; GPR151 activ: -0.7; FBW7 act: 0.1; TEAD-YAP inh: 6.3

How did CC(=O)c1ccc(NC(=O)C(=O)NC2CCCc3ccccc32)cc1 (configuration not stated) do in these assays?
MITF primary: 5.0; GPR151 activ: 6.7*; FBW7 act: -0.2; TEAD-YAP inh: -2.3; GPR151 conf act: 0.2; GPR119 ag: -3.6

What do the screens show for `Nc1ncc(Cc2ccccc2)s1`?
MITF primary: -6.7; GPR151 activ: 0.7; FBW7 act: -0.1; TEAD-YAP inh: 3.5

What do the screens show for `CC(=O)NC(c1ccc(C(C)C)cc1)c1cc([N+](=O)[O-])c2cccnc2c1O` (configuration not stated)?
MITF primary: 7.0; GPR151 activ: 0.2; FBW7 act: -0.5; TEAD-YAP inh: 7.4

What do the screens show for `O=C(O)c1ccccc1-c1ccccc1C(=O)Nc1ccccc1`?
MITF primary: 21.8; GPR151 activ: 1.9; FBW7 act: 0.1; TEAD-YAP inh: 5.2

What do the screens show for `CCCCOc1ccc(-c2nc(C=Nc3cc([N+](=O)[O-])ccc3Cl)c(O)o2)cc1`?
MITF primary: -9.5; GPR151 activ: -0.9; FBW7 act: -0.2; TEAD-YAP inh: -8.4

How did CCOC(=O)c1ccc2c(c1)c1c3n2CCNC3CCC1 (configuration not stated) do in these assays?
MITF primary: -9.3; GPR151 activ: 2.4; FBW7 act: 0.0; TEAD-YAP inh: 4.2

How did Cc1ccc(N2C(=O)CC(NCCc3ccc(Cl)cc3)C2=O)cc1 (configuration not stated) do in these assays?
MITF primary: 0.6; GPR151 activ: 6.4*; FBW7 act: 0.0; TEAD-YAP inh: 5.6; GPR151 conf act: 0.6; GPR119 ag: 11.6

How did Nc1ccc2nc(SCC(=O)Nc3ccccc3)sc2c1 do in these assays?
MITF primary: 3.8; GPR151 activ: 2.3; FBW7 act: 0.1; TEAD-YAP inh: -38.0

What do the screens show for `Cc1ccc(OCCN2CCCC2)c([N+](=O)[O-])c1`?
MITF primary: 45.7; GPR151 activ: 5.3*; FBW7 act: 0.1; TEAD-YAP inh: 0.5; GPR151 conf act: -0.2; GPR119 ag: -6.6

What do the screens show for `CC(C)C(=O)Nc1ccc(NC(=O)c2ccncc2)cn1`?
MITF primary: 10.9; GPR151 activ: 0.9; FBW7 act: 0.1; TEAD-YAP inh: 1.6

What do the screens show for `COc1ccc(CCNC(=O)CCn2c(SCC(=O)Nc3cc(C)on3)nc3ccccc3c2=O)cc1OC`?
MITF primary: 7.8; GPR151 activ: 4.9*; FBW7 act: 0.0; TEAD-YAP inh: 3.1; GPR151 conf act: -0.8; GPR119 ag: -17.5

What do the screens show for `Cc1nn(Cc2ccccc2)c(C)c1C(=O)OCC(=O)c1cc(C)n(CC2CCCO2)c1C` (configuration not stated)?
MITF primary: -5.6; GPR151 activ: -0.4; FBW7 act: -0.1; TEAD-YAP inh: -3.8

How did Cc1cccn2c(CNCC3Cc4ccccc4CN3C)c(C(=O)N3CCOCC3)nc12 (configuration not stated) do in these assays?
MITF primary: 12.8; GPR151 activ: -1.0; FBW7 act: 0.1; TEAD-YAP inh: 1.8

What do the screens show for `Cc1ccc2c(c1)OCC(c1nc3ccc(-c4ccncc4)cc3[nH]1)O2` (configuration not stated)?
MITF primary: 9.5; GPR151 activ: 5.1*; FBW7 act: 0.2; TEAD-YAP inh: -6.8; GPR151 conf act: 0.3; GPR119 ag: -2.0
